According to PubChem BioAssay AID2796 (The Scripps Research Institute Molecular Screening Center, 2010):
About 8,000 (2.5%) of roughly 320,000 compounds were called active. Shown is part of a subset that was picked to be rich in actives. A number with no mark means an inactive call. Cut-off read from the data, not from the text of the source: active = activation above about 47%; inactive = the rest.

These compounds were tested against Aryl hydrocarbon receptor (Homo sapiens) (UniProt P35869) (assay: AHR activators, primary screen, cell-based, luminescence, luciferase reporter, human (AID 2796;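 note: 0% = vehicle wells and 100% = reference agonist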)). Details: AHR-responsive luciferase reporter cells, at 5 µM, hits give high values.
Aryl hydrocarbon receptor (Homo sapiens), sequence (P35869 whole entry, looked up): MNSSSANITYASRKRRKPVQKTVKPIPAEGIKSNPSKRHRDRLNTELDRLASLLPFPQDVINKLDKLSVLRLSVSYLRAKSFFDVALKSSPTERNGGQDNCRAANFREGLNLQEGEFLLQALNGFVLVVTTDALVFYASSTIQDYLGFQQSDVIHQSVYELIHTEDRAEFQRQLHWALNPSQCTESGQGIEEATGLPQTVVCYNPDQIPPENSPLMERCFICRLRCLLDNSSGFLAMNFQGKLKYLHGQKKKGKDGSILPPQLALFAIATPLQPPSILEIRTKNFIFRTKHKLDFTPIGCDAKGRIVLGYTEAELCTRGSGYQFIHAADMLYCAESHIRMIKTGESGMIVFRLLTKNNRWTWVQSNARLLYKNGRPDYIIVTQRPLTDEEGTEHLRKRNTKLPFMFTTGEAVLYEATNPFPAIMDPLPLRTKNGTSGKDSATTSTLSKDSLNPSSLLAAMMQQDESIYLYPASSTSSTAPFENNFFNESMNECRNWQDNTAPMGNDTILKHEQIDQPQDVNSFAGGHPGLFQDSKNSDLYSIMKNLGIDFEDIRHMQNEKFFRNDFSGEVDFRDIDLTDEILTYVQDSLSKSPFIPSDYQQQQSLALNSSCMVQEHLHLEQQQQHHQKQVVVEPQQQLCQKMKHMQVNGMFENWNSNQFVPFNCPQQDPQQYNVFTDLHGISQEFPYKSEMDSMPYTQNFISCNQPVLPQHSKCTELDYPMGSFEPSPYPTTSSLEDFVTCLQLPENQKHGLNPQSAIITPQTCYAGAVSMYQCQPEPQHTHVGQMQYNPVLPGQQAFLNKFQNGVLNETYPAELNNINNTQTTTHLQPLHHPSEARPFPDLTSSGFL

SMILES | activation
CN=c1scc(-c2cc(OC)ccc2OC)n1/N=C/c1c(C)[nH]c2ccccc12 | -2.76%
C=CCSc1nnc(Cn2c(=O)sc3ccccc32)n1C | 0.37%
CC(=O)Nn1cc2c(=O)n(C)c(=O)n(C)c2c1 | 1.7%
CS(=O)(=O)N1CCCC(C(=O)N2CCOCC2)C1 (configuration not stated) | -4.42%
CCOCC(=O)Nc1cc(OC)c(Cl)cc1OC | 19.9%
CN(C)C(=O)c1ccc(NC(=O)COC(=O)c2cc3c(s2)CCCCC3)cc1 | -0.09%
CCOC(=O)c1ccc2[nH]c3c(c2c1)CCCC3NC=O (configuration not stated) | 115% (active)
CN(C(=O)CSc1nncc2ccccc12)C1CCCCC1 | 8.04%
O=C(Cc1nc2ccccc2[nH]c1=O)c1ccc(Cl)cc1 | 57.9% (active)
COc1ccccc1C(=O)Nc1ccc(NC(=O)c2ccco2)c(C)c1 | 40.4%
CCCCSc1nc2ccccc2[nH]1 | 1.07%
COc1ccc(-c2cc(-c3ccc(N)cc3)nc(N)c2C#N)cc1OC | 79.4% (active)
NC(=O)C1(N2CCCCC2)CCN(C(=O)c2ccc(C#Cc3ccccc3)o2)CC1 | 0.68%
CCN(c1ccc(NC(=O)COC(=O)CCc2nc3ccccc3n2-c2ccccc2)cc1)C(C)C | -1.26%
Clc1ccc(-c2csc(-c3ccncc3)n2)cc1 | 63.4% (active)
CCCOc1ccc(Cl)cc1Nc1nc(NCCO)nc(N2CCCC2)n1 | 12.8%
CCOC(=O)N1CCN(C(=O)c2cc3c(-c4ccc(Cl)cc4)nn(C)c3s2)CC1 | 89.2% (active)
O=C(CN1C(=O)NC2(CCCCCC2)C1=O)Nc1ccc([N+](=O)[O-])cc1 | -2.64%
N#Cc1c(N2CCCCC2)nc(N)c2c(N)nc(SCC(=O)O)cc12 | 6.26%
Cc1ccc(C(=O)NCC(=O)OCc2nnc(-c3ccccc3)o2)cc1 | 1.68%
CCCCCCSc1ccc(-c2nc3ccc(Cl)cn3c2NCc2ccccc2)cc1 | 1.54%
COc1cccc(NC(=O)Nc2nnc(N3CCCCC3C)s2)c1 (configuration not stated) | 62.3% (active)
COc1ccc(OCCNC(=O)c2cc(C3CC3)nc3c2cnn3C(C)C)cc1 | 5.03%
Cc1cccc(NC(=O)c2cc(N3C(=O)CCC3=O)ccc2Cl)n1 | -0.56%
CCN1CN(Cc2ccccc2)CNC1=S | 2.74%
C=CCNC(=S)NNC(=O)c1cc(Cl)ccc1OC | 52.7% (active)

SMILES | activation
O=C1Nc2ccccc2/C1=C/c1ccnc2ccccc12 | 8.16%
O=C(c1cc2ccccc2s1)N1CCN(c2ccccn2)CC1 | 27.8%
CCCCOc1ccc(C(=O)NCC(=O)OCC(=O)N2CCN(S(=O)(=O)c3ccc(C)cc3C)CC2)cc1 | 0.36%
Nc1nonc1-n1nnc(C(=O)N/N=C/c2c[nH]c3ccccc23)c1-c1ccccc1 | 15.2%
C[C@H](NC(=O)C1CCN(S(=O)(=O)c2ccccc2)CC1)C(=O)NCc1ccccc1 | 1.44%
CCCNC(=O)CSc1nc(Cc2ccccc2)nc2ccccc12 | -0.23%
COc1ccc(NS(=O)(=O)c2ccc(NC(=O)c3ccc(N(C)S(C)(=O)=O)cc3)cc2)cc1 | -0.42%
O=C(Nc1cc(C(F)(F)F)ccc1Cl)C(=O)N1CCCCC1 | 4.43%
CC(C)(C)OC(=O)C[C@@H]1C/C=C\C[C@@H](CC(=O)N(CCO)Cc2ccccc2)C(=O)N[C@H](Cc2ccccc2)COC1=O | 2.29%
CCOC(=O)/C=C/CN(C(=O)OC(C)(C)C)S(=O)(=O)N1CC=CC1 | -1.1%
COc1ccc2oc(N)c(C=O)c(=O)c2c1 | -1.38%
CN(C(=O)COC(=O)Cn1cnc2c1c(=O)n(C)c(=O)n2C)C1(C#N)CCCCC1 | -0.97%
COc1ccc(C2Nc3ccccc3C(=O)N2c2ccc(Cl)cc2)cc1Cn1cc([N+](=O)[O-])cn1 (configuration not stated) | 57.9% (active)
COc1cccc(-n2c(=S)[nH]c3c(oc4ccccc43)c2=O)c1 | 64.8% (active)
O=C(c1ccc(F)cc1)N1CCC(n2nnc3ccccc32)CC1 | -1.01%
Cn1nc(-c2ccccc2)c(-c2nc(-c3ccc(Cl)cc3)no2)c1Cl | -1.35%
COc1ccccc1-c1nnc(SCC(=O)Nc2ccccc2)o1 | 75.5% (active)
CC(C)CNC(=S)NNC(=O)c1nn(C)cc1Cl | -3.07%
Cc1ccccc1Nc1nnc(SCC(=O)c2cc3ccccc3o2)s1 | 26.2%
Cc1cccc(C(C)C)c1NC(=O)COC(=O)C1CC(=O)N(Cc2ccccc2)C1 (configuration not stated) | 3.03%
CCOC(=O)C1(CCOc2ccccc2)CCN(Cc2cc(OC)cc(OC)c2)CC1 | 7.35%
Clc1cccc(Cl)c1Cn1nnc(-c2cccs2)n1 | 64.8% (active)
CCOc1ccc(C2c3[nH]c4ccccc4c3CCN2Cc2cn(CC)nc2C)cc1 (configuration not stated) | 58.7% (active)
C/C=C(\C)C(=O)N1CC2(CC(c3cccc(NC(=O)CCCCC)c3)=NO2)C[C@@H]1C(N)=O (some centres not stated) | 2.15%
COC(=O)c1ccc(COC(=O)CNC(=O)c2cccc(OC)c2)o1 | 0.14%
Cc1ccc(C(=O)N/C(=C\c2cccs2)C(=O)NCCc2ccccn2)cc1C | 0.25%

SMILES | activation
COc1ccccc1Cn1c(C)nnc1-c1cnn(C)c1N | 4.53%
Cn1cc(CCC(=O)NCc2ccc3c(c2)OCO3)c2ccccc21 | 8.58%
CC(C)C(NC(=O)c1cccc(S(=O)(=O)N2CCOCC2)c1)C(=O)NCCc1ccccn1 (configuration not stated) | -6.5%
O=C1CC2(CCCC2)C(=O)N1CN1CCN(S(=O)(=O)c2ccc(F)cc2F)CC1 | 1.21%
CCCNC(=O)c1ccc(N2CCC3(CC2)CC(c2cccc(Br)c2)=NO3)c(NC(=O)c2ccco2)c1 | -6.12%
O=C(NC(=S)N1CCN(Cc2ccccc2)CC1)c1ccccc1 | 2.61%
CC(Sc1nc2cc(Cl)ccc2s1)C(=O)Nc1ccc2c(c1)OCO2 (configuration not stated) | 65.3% (active)
CN(C)/C=C1/Nc2ccccc2C1=O | 33.7%
CC(=O)N[C@@H](C)C(=O)N1CCC(n2nccc2NC(=O)CCCc2ccccc2)CC1 | 1.83%
Cc1cccc(-c2nc3ccccc3c(=O)n2NC(=O)Cc2ccc(Cl)cc2)c1 | -0.38%
COc1cc(OC)c(C(=O)Nc2ccc(N(C)C)cc2)cc1OC | -7.49%
COc1ccc(CNc2nc(NCc3ccc(OC)cc3)c3ncn(C4CCCC4)c3n2)cc1 | 5.12%
COn1c(-c2ccc(Cl)cc2Cl)nc2ncccc21 | 2.64%
O=c1ccc2cc(S(=O)(=O)Nc3ccccc3F)ccc2o1 | -0.99%
Cn1c(=O)n(C)c2cc(/C=N/NC(=O)c3cccc(Br)c3)ccc21 | 31.6%
S=C1NC(c2ccccc2)=NCN1c1ccc(Br)cc1 | 1.57%
O=C(Nc1ccccc1)Nc1nc2ccccc2s1 | 74.5% (active)
Fc1ccc2[nH]c3c(N4CCSCC4)ncnc3c2c1 | 58.6% (active)
Cn1c(=NC(=O)C2CC2)sc2cc(F)cc(F)c21 | 69.9% (active)
O=C(NC(=S)Nc1ccc(Br)cc1F)C1CCCCC1 | -1.21%
CN(CC(=O)Nc1ccc(F)cc1)CC(=O)N1CCCCC1 | 3.11%
CCc1ccc(CNC(=O)CCc2nc(-c3cccs3)no2)cc1 | 4.73%
CSC(=S)N/N=C/c1c[nH]c2ccccc12 | 82% (active)
COc1ccccc1NC(=O)[C@H](COCc1ccccc1)NC(=O)OC(C)(C)C | 13.7%
C=CCn1cc(C(=O)NCc2ccc(Cl)cc2)c(=O)c2cc(S(=O)(=O)N(CC)CC)ccc21 | 11.3%
COc1ccccc1C(=O)COC(=O)COc1ccc(C#N)cc1 | -0.13%

SMILES | activation
O=C(CN1CCN(c2nc(-c3ccccc3)cs2)CC1)NCc1ccc2c(c1)OCO2 | 0.54%
CCC(C)(C)NC(=O)/C=C/c1cc(OC)c(OC)c(S(=O)(=O)N2CCc3ccccc32)c1 | 5.39%
COc1ccccc1NC(=O)c1cc(Cl)nnc1Cl | 17.1%
O=C(COC(=O)c1ccc[nH]c1=O)Nc1ccc2c(c1)OC(F)(F)O2 | 0.45%
CCN(CC)S(=O)(=O)c1ccc(Cl)c(C(=O)NC(C)C(c2cccs2)N2CCCC2)c1 (configuration not stated) | 1.85%
C=CCSc1nsc(NC(=O)Nc2cccc(C(C)=O)c2)n1 | 41.3%
Cc1ccc(S(=O)(=O)N(C)CC(=O)NCC(c2ccc(F)cc2)N2CCOCC2)cc1 (configuration not stated) | -0.69%
NC(=O)Nc1ccccc1C(=O)NCCc1ccccc1 | 109% (active)
CCOC(=O)c1cccc(NC(=O)C2CCN(c3ncnc4c3nc3n4CCCCC3)CC2)c1 | 2.44%
CC(C)CNC(=O)C(=O)Nc1ccc(N(C)C)cc1 | 48% (active)
CCN(CC(=O)Nc1ccc(OC)cc1)C(=O)CSCc1ccc(C)cc1 | 0.1%
COc1cc(/C=C/C(=O)Nc2ccc(OC)c(S(=O)(=O)N3CCOCC3)c2)ccc1OCC#N | -0.9%
CCOC(=O)N1CCC(Nc2c(NCCCN3CCN(c4ccc(OC)cc4)CC3)c(=O)c2=O)CC1 | 1.99%
O=C(CC1NCCNC1=O)Nc1ccc(Oc2ccccc2)cc1 (configuration not stated) | 5.88%
CCNC(=O)NNC(=O)C1CC(c2cccs2)=NO1 (configuration not stated) | 3.35%
c1ccc(-c2nnc(SCc3nc4ccccc4[nH]3)o2)cc1 | 59.8% (active)
C=CCN1C2CCCC1CC(NC(=S)Nc1cccc(OC)c1)C2 (configuration not stated) | -0.24%
CCCCCc1ccc(-c2ccc(C(=O)O)cc2)nc1 | -9.97%
Cc1nc(NC(=O)c2cccc(Cl)c2)sc1-c1csc(Nc2cccc(Cl)c2)n1 | 85.8% (active)
O=C(NCCCNc1ccc([N+](=O)[O-])cc1Cl)c1ccccc1F | -0.83%
Cc1c(C(=O)NCC(c2ccco2)N2CCCC2)oc2ccc(Cl)cc12 (configuration not stated) | 91.5% (active)
C/C=C/C(=O)OCC(=O)Nc1ccc(F)cc1Cl | 0.16%
CC(C)OC(=O)CN1C(=O)C(=O)c2ccccc21 | 101% (active)
O=C(NCCNc1ccc([N+](=O)[O-])cc1Cl)c1ccccc1F | -0.69%
